Source: PubChem
RmlC RmlD mix – RmlC/RmlD inhibition, mixture screen; RmlC/RmlD coupled enzyme inhibition, 384-well mixture HTS; inhibition, % at 5.5 µM; hit rate 0.39% among 110,000; in the data active = inhibition above about 30%, passing the limit was not always enough; inconclusive = no clear call, values can overlap the other calls
YopH inh – inhibitors of Yersinia enterocolitica YopH tyrosine phosphatase. fluorescence Ex485/Em525. inhibition, % (concentration not given with the values). hit rate 0.16% among 140,000; in the data active = inhibition above about 50%
Large screens that a line does not name were inactive. Shown are actives, neighbours in structure and some others; about 0.41% of the full set was active somewhere.

CSc1nsc(/C=C/Nc2cccc(Cl)c2)c1C#N	none
CNC(=O)c1cc2cc(OC)ccc2oc1=N	RmlC RmlD mix 42
CCOc1cc(-c2c(C#N)c(N)nc3c2CCc2ccccc2-3)ccc1O	none (no result: RmlC RmlD mix)
CC1CCN(c2ccc(C(=O)O)cc2NS(=O)(=O)c2ccc(Br)cc2)CC1	none (no result: RmlC RmlD mix)
CC(=O)[C@@H]1[C@@H](C(=O)c2ccc(C)cc2)[C@]2(C(=O)Nc3ccccc32)[C@H]2C=Cc3cc(F)ccc3N12	none (no result: RmlC RmlD mix)
CCn1nc(-c2ccccc2)nc2c(=O)n(C)c(=O)nc1-2	YopH inh 102
COc1ccccc1Nc1nc(NCCCCO)nc(N2CCCC2)n1	none (no result: YopH inh)
Cc1ccc(S(=O)(=O)N2CCN(C(C)C(=O)Nc3ccccc3-c3ccccc3)CC2)cc1 (stereo not drawn)	none (no result: RmlC RmlD mix)
Cc1ccc(-c2nnc(SCC(=O)n3c4c(c5ccccc53)CCCC4)o2)cc1	none (no result: RmlC RmlD mix)
COc1cc(-c2nc3cnccn3c2Nc2ccccc2)ccc1O	RmlC RmlD mix 40
CC(NC(=S)NCCc1ccccc1)C(c1cccs1)N1CCN(Cc2ccccc2)CC1 (stereo not drawn)	none
COC(=O)CSc1nnc(CNC(=O)c2cccc(C)c2)n1-c1ccccc1OC	YopH inh 76 (no result: RmlC RmlD mix)
COc1ccc(NCc2ccc([N+](=O)[O-])s2)cc1	none (no result: RmlC RmlD mix)
CC(C)(C)C(=O)[C@@H]1[C@@H]2C(=O)N(c3ccc4c(c3)OCCO4)C(=O)[C@@H]2C2c3ccccc3C=CN21 (stereo partly drawn)	none
O=C(O)c1ccccc1NCN1C(=O)C2CC=C(Cl)CC2C1=O (stereo not drawn)	RmlC RmlD mix 37
COc1ccc(Cl)cc1CN1CCN(c2nc(C)cc(C)c2C#N)CC1	none
COC(=O)c1cc(Cl)c(NC(=O)/C=C/c2ccc(Cl)cc2)cc1OC	none
O=C1C(=O)c2ccccc2-c2ccccc21	YopH inh 100
Cn1c(-c2ccccc2)cc(=O)c2ccccc21	none
Nc1cccc(C2=Nc3cccc4cccc(c34)N2)c1	YopH inh 62 (no result: RmlC RmlD mix)
c1csc(-c2csc3ncnc(NCCCN4CCOCC4)c23)c1	none
Cn1c(COc2ccccc2)nnc1SCc1nc2ccccc2[nH]1	YopH inh 71
COc1ccc(-n2nc3ccccc3n2)cc1	YopH inh 50
O=C(CSc1ncn[nH]1)c1ccc2c(c1)OCO2	YopH inh 57.4
O=C(NC1CCCC1)C1CCCN1S(=O)(=O)c1cccc2cccnc12 (stereo not drawn)	none
c1csc(-c2nc3nc4ccccc4nc3n2Cc2ccc3c(c2)OCO3)c1	none
Cc1ccc2cccc(Oc3ncnc4scc(-c5ccc(Cl)cc5)c34)c2n1	none (no result: RmlC RmlD mix)
CCCCc1cc(=O)oc2c(CN(C)C)c(O)c(Cl)cc12	RmlC RmlD mix 70
CCC(=O)N1CCC2(CC1)Oc1ccc(Cl)cc1C(=O)C21CC(c2ccc(Cl)cc2)=NO1 (stereo not drawn)	none (no result: YopH inh)
CCOC(=O)Oc1ccc2oc(=O)cc(C)c2c1	YopH inh 66.8
CCOC(=O)c1c(C)oc2c1c(C=NCc1ccccn1)c(O)c1ccccc12	YopH inh 57 (no result: RmlC RmlD mix)
CCOC(=O)c1ccc(-c2ccc(C3Nc4ccccc4C(=O)N3O)o2)cc1 (stereo not drawn)	none (no result: RmlC RmlD mix)
CCn1c(SCC(=O)c2[nH]c(C)c(C(C)=O)c2C)nnc1-c1ccccc1	none
CCOC(=O)c1c(C)[nH]c(C(=O)C(C)OC(=O)c2oc3ccccc3c2COC)c1C (stereo not drawn)	none
O=C1C(=O)c2ccc(-c3ccccc3)cc2-c2ccccc21	YopH inh 77
CC(=O)N=c1c(C#N)cc2c(=O)n3ccccc3nc2n1Cc1ccccc1	none (no result: RmlC RmlD mix)
CCN(CC)S(=O)(=O)c1cc(NC(=O)C(C)N2CCN(Cc3ccc4c(c3)OCO4)CC2)ccc1C (stereo not drawn)	none (no result: RmlC RmlD mix)
Cc1ccc(-n2nnc(-c3nccn3C)n2)cc1	none (no result: YopH inh)
[O-]/[N+](=C\c1ccncc1)c1ccccc1	YopH inh 59 (no result: RmlC RmlD mix)
COc1ccc(CCNC(=O)CN2C(=O)c3ccccc3S2(=O)=O)cc1OC	none
O=C1CN(C(=O)c2cc3ccccc3o2)c2ccccc2N1	none (no result: RmlC RmlD mix)
C[N+](C)(C)C(Cc1ccccc1)C(=O)[O-] (stereo not drawn)	none (no result: YopH inh)
Cn1c2ccccc2c(=O)n2c(=O)c3ccccc3cc12	YopH inh 101.2
COc1ccc2c(c1)CCc1c(C(=O)N3CCCCCC3)noc1-2	none
COc1cccc(C2(CSc3nnc(-c4cc(OC)c(OC)c(OC)c4)o3)OCCO2)c1	none (no result: RmlC RmlD mix)
Nc1ccc2c(c1)Cc1ccccc1-2	none (no result: RmlC RmlD mix)
CCOc1cc(-c2cc(-c3ccc(C)cc3)nc(N)c2C#N)ccc1O	RmlC RmlD mix 30
N#CC(C#N)=c1ccc2c(c1)NC1(CCCCC1)N=2	YopH inh 92
O=C(c1ccc(F)cc1)[C@@H]1[C@@H](C(=O)c2ccccc2)[C@@]2(C(=O)Nc3ccccc32)[C@H]2c3ccccc3C=CN12	YopH inh 83.3 (no result: RmlC RmlD mix)
COc1ccc(F)cc1CN1CCN(c2cc(C)nc3c4c(C)cc(C)nc4nn23)CC1	RmlC RmlD mix 50.5
COCCNC(=O)/C(C#N)=C/c1c(N2CC(C)OC(C)C2)nc2ccccn2c1=O (stereo not drawn)	none (no result: RmlC RmlD mix)
COC(C/C=C/[C@@H](O)[C@H](C)OCc1ccccc1)OC	none (no result: YopH inh)
O=C(O)CCCNc1cc(N2CCC3(CC2)OCCO3)c2noc3c2c1C(=O)c1ccccc1-3	none (no result: RmlC RmlD mix)
CCOC(=O)c1c(C)oc2c1c(C=NCC1CCCO1)c(O)c1ccccc12 (stereo not drawn)	none (no result: RmlC RmlD mix)
CCC(C(=O)c1ccc2ncccc2c1)c1ccccc1 (stereo not drawn)	none (no result: RmlC RmlD mix)
CCCCOC(=O)C1=C(C)NC2(O)c3ccccc3C(=O)C12O (stereo not drawn)	YopH inh 67
CC(=O)Nc1ccc(-c2nnc(SCC(=O)n3c4c(c5ccccc53)CCCC4)n2C)cc1	YopH inh 75
O=C(CNc1ccc2ccccc2c1)N/N=C/C=C/c1cccc([N+](=O)[O-])c1	none (no result: RmlC RmlD mix)
COC/C=C/C1=CC2=CC(=O)C(C)(OC(=O)c3cnc4ccccc4n3)C(=O)C2=CN1c1cccc(C#N)c1 (stereo not drawn)	none (no result: YopH inh)
O=C(NC1(O)C(=O)c2ccccc2C1=O)c1ccccc1	YopH inh 102.1
CCN(CC)Cc1c(O)c(Cl)cc2c3c(c(=O)oc12)CCCC3	none (no result: RmlC RmlD mix)
CC(=O)NC1CCCN(O)C(=O)/C=C(\C)CCOC(=O)C(NC(C)=O)CCCN(O)C(=O)/C=C(\C)CCOC(=O)C(NC(C)=O)CCCN(O)C(=O)/C=C(\C)CCOC1=O (stereo not drawn)	none (no result: YopH inh)
CO/N=C(\c1nonc1N)N1CCN(c2ccc(Cl)cc2[N+](=O)[O-])CC1	none (no result: RmlC RmlD mix)
O=C1CC(=O)N(CCc2ccc(F)cc2)C(=O)N1	none
Cc1ccc(NC(=O)COC(=O)Cc2ccsc2)cc1S(=O)(=O)N1CCOCC1	none (no result: RmlC RmlD mix)
O=c1oc2c(CN3CCOCC3)c(O)c(Cl)cc2c2c1CCC2	RmlC RmlD mix 56
CCOc1ccc(NC2c3ccccc3C(=O)N2Cc2ccco2)cc1 (stereo not drawn)	none
CCN(CC(=O)Nc1cccc(OC)c1)c1ncnc2sc(C)c(C)c12	none (no result: RmlC RmlD mix)
Cc1ccccc1N1CN(Cc2ccco2)CNC1=S	none (no result: RmlC RmlD mix)
O=C(c1cccn2c(=O)c3ccccc3nc12)N1CCN(Cc2ccc3c(c2)OCO3)CC1	none
O=C1C(=O)c2cccc3cccc1c23	none (no result: RmlC RmlD mix)
CCOC(=O)Cn1nc(-c2ccccc2)nc1-c1ccccc1	none
O=C(CSc1nnc(-c2ccccc2)o1)n1c2c(c3ccccc31)CCCC2	YopH inh 56
CCOC(=O)c1nn(-c2ccccc2)c(C#N)c1NC(=O)c1nn(CC)cc1Br	none
CCOC(=O)c1cnn2c(C(F)(F)F)cc(-c3ccccc3)nc12	none
O=C1C2=C(c3ccccc31)[N+](=O)C1CCCCC1N2[O-] (stereo not drawn)	none
COc1ccc(C2C=C(c3ccccc3)Nc3nc(NC(C)=O)nn32)cc1 (stereo not drawn)	RmlC RmlD mix 40
